Data reported in the supplement of paper PMC10849652.
About 7,900 targets were measured; listed, in parts, are those with a hit and a random draw of the rest. About 0.6% of all pairs of compound and target were hits.

Tests used:
Assay in all cases: log2 fold change, soluble protein after heating vs DMSO (PISA); higher = thermal stabilisation; K562 cells, 10 uM, 30 min; active = over 0.2 and 3.5 SD of the protein, either way, in both replicates (recomputed)
[1] = target: ZEB2 (UniProt O60315)
Outline: (§1)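 Soluble protein was defined as the supernatant after 21,000xg for 90 min. It came from K562 cells at 2×10^6 cells/mL given 10 μM compound for 30 min, heated in aliquots for 3 min across 48°C-58°C, pooled, and extracted in PBS with 0.5% NP-40 at 4°C, and was quantified by TMTpro 16plex LC-MS/MS with equalised channel sums. Thermal stability against control samples, from duplicates, is reported as log2 fold change.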

[2] = target: ZER1 (UniProt Q7Z7L7)
Chain of ZER1 (Q7Z7L7 whole entry, looked up): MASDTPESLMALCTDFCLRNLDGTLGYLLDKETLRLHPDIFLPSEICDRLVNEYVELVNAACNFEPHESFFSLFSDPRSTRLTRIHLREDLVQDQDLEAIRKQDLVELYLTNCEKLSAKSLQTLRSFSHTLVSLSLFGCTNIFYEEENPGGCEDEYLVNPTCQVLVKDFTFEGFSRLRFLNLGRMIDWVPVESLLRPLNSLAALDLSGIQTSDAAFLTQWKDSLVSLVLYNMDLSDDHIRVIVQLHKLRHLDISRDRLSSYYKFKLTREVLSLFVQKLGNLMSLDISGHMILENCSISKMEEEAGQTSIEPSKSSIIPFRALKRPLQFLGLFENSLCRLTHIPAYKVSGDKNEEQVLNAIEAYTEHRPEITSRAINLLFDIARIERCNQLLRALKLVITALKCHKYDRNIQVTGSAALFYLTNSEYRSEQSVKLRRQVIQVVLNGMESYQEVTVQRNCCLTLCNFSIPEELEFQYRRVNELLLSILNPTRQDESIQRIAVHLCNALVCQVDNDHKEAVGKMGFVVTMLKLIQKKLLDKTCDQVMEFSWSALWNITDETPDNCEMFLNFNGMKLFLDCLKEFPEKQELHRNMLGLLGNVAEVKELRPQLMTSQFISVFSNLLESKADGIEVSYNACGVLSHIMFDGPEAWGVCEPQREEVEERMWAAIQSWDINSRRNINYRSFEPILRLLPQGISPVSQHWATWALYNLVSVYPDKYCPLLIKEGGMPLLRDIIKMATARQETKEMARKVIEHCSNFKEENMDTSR
Outline: as §1

[3] = target: ZFAND5 (UniProt O76080)
Chain of ZFAND5 (O76080 whole entry, looked up): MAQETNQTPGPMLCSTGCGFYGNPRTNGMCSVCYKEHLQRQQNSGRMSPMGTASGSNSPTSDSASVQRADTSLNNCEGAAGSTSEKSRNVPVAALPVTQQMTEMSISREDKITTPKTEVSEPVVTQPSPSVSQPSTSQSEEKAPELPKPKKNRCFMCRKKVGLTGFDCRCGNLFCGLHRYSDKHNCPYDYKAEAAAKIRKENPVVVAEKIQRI
Outline: as §1

[4] = target: ZFAND6 (UniProt Q6FIF0)
Chain of ZFAND6 (Q6FIF0 whole entry, looked up): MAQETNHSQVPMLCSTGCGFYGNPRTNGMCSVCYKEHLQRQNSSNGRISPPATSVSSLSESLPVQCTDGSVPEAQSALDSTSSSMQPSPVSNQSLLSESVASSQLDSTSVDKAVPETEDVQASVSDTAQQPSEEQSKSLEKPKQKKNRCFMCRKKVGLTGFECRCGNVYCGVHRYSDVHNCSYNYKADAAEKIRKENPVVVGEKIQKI
Outline: as §1

[5] = target: ZFP91 (UniProt Q96JP5)
Outline: as §1

[6] = target: ZFPL1 (UniProt O95159)
Outline: as §1

[7] = target: ZMAT2 (UniProt Q96NC0)
Outline: as §1

[8] = target: ZMYM1 (UniProt Q5SVZ6)
Outline: as §1

[9] = target: ZMYM3 (UniProt Q14202)
Chain of ZMYM3 (Q14202 whole entry, looked up): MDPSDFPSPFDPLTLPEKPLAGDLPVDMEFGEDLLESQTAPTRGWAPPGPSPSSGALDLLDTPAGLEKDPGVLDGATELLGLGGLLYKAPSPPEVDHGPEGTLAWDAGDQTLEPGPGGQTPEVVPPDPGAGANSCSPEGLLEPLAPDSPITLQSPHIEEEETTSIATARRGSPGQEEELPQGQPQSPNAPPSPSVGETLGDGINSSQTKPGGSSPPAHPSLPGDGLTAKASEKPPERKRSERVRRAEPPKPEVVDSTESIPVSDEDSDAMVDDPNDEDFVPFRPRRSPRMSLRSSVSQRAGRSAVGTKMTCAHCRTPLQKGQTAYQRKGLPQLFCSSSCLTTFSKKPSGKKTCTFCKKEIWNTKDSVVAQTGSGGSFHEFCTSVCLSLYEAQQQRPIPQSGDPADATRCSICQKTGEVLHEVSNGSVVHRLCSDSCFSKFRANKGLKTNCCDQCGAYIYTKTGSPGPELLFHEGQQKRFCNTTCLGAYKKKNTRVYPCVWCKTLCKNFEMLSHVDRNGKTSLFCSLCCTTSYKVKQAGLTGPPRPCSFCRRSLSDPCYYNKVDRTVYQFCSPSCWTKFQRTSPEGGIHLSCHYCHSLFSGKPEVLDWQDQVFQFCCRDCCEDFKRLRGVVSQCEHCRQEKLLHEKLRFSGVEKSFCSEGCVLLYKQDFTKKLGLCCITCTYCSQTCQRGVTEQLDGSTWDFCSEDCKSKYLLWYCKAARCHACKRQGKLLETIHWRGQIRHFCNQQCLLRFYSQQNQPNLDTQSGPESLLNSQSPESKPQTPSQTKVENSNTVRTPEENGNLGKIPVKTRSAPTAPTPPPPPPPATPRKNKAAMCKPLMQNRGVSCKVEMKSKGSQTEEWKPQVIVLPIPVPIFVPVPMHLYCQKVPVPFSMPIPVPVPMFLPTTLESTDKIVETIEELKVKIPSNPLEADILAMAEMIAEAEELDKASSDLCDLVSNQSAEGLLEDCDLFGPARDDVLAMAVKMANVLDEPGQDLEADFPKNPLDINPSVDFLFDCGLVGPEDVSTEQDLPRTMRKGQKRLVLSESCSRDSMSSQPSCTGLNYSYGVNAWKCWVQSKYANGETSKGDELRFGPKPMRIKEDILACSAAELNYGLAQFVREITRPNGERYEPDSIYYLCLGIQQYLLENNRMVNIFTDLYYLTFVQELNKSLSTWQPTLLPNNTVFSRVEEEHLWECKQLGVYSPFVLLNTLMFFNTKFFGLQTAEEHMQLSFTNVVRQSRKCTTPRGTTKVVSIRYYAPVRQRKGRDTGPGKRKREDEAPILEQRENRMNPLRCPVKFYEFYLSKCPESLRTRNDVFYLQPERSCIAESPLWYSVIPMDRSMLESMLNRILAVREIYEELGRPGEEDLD
Outline: as §1

[10] = target: ZNF143 (UniProt P52747)
Outline: as §1

[11] = target: ZNF217 (UniProt O75362)
Outline: as §1

[12] = target: ZNF239 (UniProt Q16600)
Chain of ZNF239 (Q16600 whole entry, looked up): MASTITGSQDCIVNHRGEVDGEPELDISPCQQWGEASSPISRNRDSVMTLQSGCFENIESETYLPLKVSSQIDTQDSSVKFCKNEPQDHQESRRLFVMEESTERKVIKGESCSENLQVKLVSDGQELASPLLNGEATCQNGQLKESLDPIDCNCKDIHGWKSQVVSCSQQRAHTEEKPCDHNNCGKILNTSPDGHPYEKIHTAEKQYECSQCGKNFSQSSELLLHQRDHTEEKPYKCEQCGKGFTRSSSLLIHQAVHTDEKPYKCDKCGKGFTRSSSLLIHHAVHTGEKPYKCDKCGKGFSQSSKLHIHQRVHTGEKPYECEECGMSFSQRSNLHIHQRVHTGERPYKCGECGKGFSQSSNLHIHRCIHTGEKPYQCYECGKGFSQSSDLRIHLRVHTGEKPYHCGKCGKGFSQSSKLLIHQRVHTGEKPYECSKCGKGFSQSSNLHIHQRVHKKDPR
Outline: as §1

[13] = target: ZNF277 (UniProt Q9NRM2)
Outline: as §1

[14] = target: ZNF511 isoform 1 (UniProt Q8NB15)
Outline: as §1

[15] = target: ZNF579 (UniProt Q8NAF0)
Outline: as §1

[16] = target: ZNF580 (UniProt Q9UK33)
Outline: as §1

[17] = target: ZNF609 (UniProt O15014)
Chain of ZNF609 (O15014 whole entry, looked up): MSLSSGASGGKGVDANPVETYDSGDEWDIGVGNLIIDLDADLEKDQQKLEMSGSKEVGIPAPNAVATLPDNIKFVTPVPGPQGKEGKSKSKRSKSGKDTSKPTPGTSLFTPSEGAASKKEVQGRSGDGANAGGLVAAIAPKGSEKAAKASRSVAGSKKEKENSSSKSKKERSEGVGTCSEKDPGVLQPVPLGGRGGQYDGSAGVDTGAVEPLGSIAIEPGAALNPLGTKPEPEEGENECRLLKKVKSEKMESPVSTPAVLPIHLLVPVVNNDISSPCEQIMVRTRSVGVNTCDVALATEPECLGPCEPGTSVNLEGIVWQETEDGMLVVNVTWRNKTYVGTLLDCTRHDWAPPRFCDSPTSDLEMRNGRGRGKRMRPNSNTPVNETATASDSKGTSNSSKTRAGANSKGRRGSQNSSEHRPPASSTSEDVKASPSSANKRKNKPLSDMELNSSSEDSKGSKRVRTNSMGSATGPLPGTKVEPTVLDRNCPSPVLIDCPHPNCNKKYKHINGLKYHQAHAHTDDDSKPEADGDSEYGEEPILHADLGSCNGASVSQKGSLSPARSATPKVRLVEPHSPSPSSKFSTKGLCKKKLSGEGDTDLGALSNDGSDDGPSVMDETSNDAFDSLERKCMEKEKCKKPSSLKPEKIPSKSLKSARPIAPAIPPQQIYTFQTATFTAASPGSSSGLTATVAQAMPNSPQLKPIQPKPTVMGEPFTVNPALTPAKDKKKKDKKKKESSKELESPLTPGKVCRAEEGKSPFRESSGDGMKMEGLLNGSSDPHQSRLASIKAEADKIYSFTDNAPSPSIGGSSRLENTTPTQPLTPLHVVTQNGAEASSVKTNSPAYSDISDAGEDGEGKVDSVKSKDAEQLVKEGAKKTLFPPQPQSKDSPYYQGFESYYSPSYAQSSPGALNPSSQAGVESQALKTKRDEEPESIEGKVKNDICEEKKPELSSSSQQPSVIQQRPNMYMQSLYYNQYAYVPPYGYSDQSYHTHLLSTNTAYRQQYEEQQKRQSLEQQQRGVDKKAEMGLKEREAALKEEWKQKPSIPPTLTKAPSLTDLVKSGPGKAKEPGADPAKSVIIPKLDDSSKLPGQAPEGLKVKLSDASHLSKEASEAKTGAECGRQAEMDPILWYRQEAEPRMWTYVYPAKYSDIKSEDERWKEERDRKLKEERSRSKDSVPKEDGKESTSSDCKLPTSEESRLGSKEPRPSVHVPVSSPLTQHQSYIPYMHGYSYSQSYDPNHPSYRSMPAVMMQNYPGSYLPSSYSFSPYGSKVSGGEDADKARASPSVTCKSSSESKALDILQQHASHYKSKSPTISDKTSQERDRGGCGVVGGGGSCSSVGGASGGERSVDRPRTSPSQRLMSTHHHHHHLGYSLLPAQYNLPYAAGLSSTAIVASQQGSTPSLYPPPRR
Outline: as §1

[18] = target: ZNF622 (UniProt Q969S3)
Chain of ZNF622 (Q969S3 whole entry, looked up): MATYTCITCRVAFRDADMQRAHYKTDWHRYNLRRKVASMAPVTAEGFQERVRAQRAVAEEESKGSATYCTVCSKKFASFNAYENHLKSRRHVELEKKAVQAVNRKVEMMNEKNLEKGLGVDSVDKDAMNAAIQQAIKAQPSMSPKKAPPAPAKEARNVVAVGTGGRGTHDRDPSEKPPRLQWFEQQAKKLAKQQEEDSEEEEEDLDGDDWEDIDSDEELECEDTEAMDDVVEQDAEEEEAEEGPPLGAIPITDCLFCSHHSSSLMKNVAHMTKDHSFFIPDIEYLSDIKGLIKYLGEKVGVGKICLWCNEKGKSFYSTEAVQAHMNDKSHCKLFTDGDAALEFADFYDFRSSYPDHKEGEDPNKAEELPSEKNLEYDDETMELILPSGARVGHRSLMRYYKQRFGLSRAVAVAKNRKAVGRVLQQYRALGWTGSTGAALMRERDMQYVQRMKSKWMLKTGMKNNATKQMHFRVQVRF
Outline: as §1

[19] = target: ZRANB2 (UniProt O95218)
Outline: as §1

[20] = target: ZNF512 (UniProt Q96ME7)
Outline: as §1

| Compound | log2 fold change [1] | log2 fold change [2] | log2 fold change [3] | log2 fold change [4] | log2 fold change [5] | log2 fold change [6] | log2 fold change [7] | log2 fold change [8] | log2 fold change [9] | log2 fold change [10] | log2 fold change [11] | log2 fold change [12] | log2 fold change [13] | log2 fold change [14] | log2 fold change [15] | log2 fold change [16] | log2 fold change [17] | log2 fold change [18] | log2 fold change [19] | log2 fold change [20] |
| --- | --- | --- | --- | --- | --- | --- | --- | --- | --- | --- | --- | --- | --- | --- | --- | --- | --- | --- | --- | --- |
| CS(=O)(=O)CCNCc1ccc(-c2ccc3ncnc(Nc4ccc(OCc5cccc(F)c5)c(Cl)c4)c3c2)o1 [lapatinib] | 0.019 (inactive) | -0.057 (inactive) | 0.038 (inactive) | -0.106 (inactive) | 0.173 (inactive) | -0.035 (inactive) | 0.016 (inactive) | 0.082 (inactive) | 0.007 (inactive) | -0.011 (inactive) | 0.018 (inactive) | -0.095 (inactive) | 0 (inactive) | -0.085 (inactive) | 0.05 (inactive) | -0.025 (inactive) | 0.09 (inactive) | 0 (inactive) | 0.018 (inactive) |  |
| COc1cc2nc(-c3cc(F)ccc3O)nc(N[C@@H]3CNC[C@H]3C(C)(C)O)c2cc1OC | -0.018 (inactive) | 0.048 (inactive) | 0 (inactive) | 0.017 (inactive) | -0.095 (inactive) | 0.099 (inactive) | -0.028 (inactive) | 0.004 (inactive) | -0.045 (inactive) | -0.19 (inactive) | -0.026 (inactive) | 0.024 (inactive) | 0.268 (inactive) | -0.013 (inactive) | 0.042 (inactive) | 0.093 (inactive) | 0.205 (inactive) | 0.028 (inactive) | -0.006 (inactive) |  |
| COc1cc2ncnc(Nc3ccc(F)c(Cl)c3)c2cc1OCCCN1CCOCC1 [gefitinib] | -0.086 (inactive) | -0.031 (inactive) | -0.006 (inactive) | -0.005 (inactive) | 0.02 (inactive) | 0.065 (inactive) | -0.021 (inactive) | 0.014 (inactive) | 0.034 (inactive) | -0.098 (inactive) | 0.001 (inactive) | -0.267 (inactive) | -0.053 (inactive) | -0.192 (inactive) | 0.111 (inactive) |  | -0.069 (inactive) | 0 (inactive) | 0.034 (inactive) | -0.02 (inactive) |
| CCCc1cc(C)[nH]c(=O)c1CNC(=O)c1cc(-c2ccnc(N3CCN(C)CC3)c2)cc2c1cnn2C(C)C | -0.067 (inactive) | -0.125 (inactive) | -0.038 (inactive) | -0.051 (inactive) | 0.074 (inactive) | -0.05 (inactive) | -0.044 (inactive) | -0.017 (inactive) | 0.067 (inactive) | -0.006 (inactive) | 0.003 (inactive) | -0.662 (active) | 0.154 (inactive) | 0.08 (inactive) | 0.058 (inactive) |  | -0.003 (inactive) | -0.01 (inactive) | 0.028 (inactive) | 0.363 (inactive) |
| C[C@@H]1COCCN1c1cc(C2(S(C)(=O)=O)CC2)nc(-c2cccc3[nH]ccc23)n1 | 0.001 (inactive) | 0.107 (inactive) | 0.041 (inactive) | 0.127 (inactive) | -0.124 (inactive) | -0.056 (inactive) | -0.022 (inactive) | 0.029 (inactive) | -0.058 (inactive) | -0.018 (inactive) | -0.099 (inactive) | -0.065 (inactive) | -0.566 (inactive) | 0.105 (inactive) | -0.114 (inactive) |  | -0.064 (inactive) | 0.067 (inactive) | 0.001 (inactive) | 0.007 (inactive) |
| CN1CCc2c(c3ccccc3n2Cc2ccc(C(=O)NO)cc2)C1 [Tubastatin A] | 0.181 (inactive) | 0.048 (inactive) | 0.285 (active) | 0.144 (inactive) | 0.077 (inactive) | -0.025 (inactive) | 0.057 (inactive) | 0.071 (inactive) | -0.028 (inactive) | -0.031 (inactive) | -0.086 (inactive) | 0.091 (inactive) | 0.275 (inactive) | -0.089 (inactive) | 0.095 (inactive) | -0.08 (inactive) | -0.126 (inactive) | 0.018 (inactive) | -0.032 (inactive) |  |
| CCCCN(Cc1ccc(C(=O)NO)cc1)C(=O)Nc1ccccc1 [Nexturastat A] | 0.047 (inactive) | 0.012 (inactive) | 0.371 (active) | 0.027 (inactive) | 0.079 (inactive) | -0.064 (inactive) | -0.011 (inactive) | 0.059 (inactive) | 0.07 (inactive) | 0.19 (inactive) | 0.006 (inactive) | 0.441 (inactive) | 0.276 (inactive) | -0.074 (inactive) | 0.004 (inactive) |  | 0.475 (active) | -0.086 (inactive) | -0.057 (inactive) | -0.038 (inactive) |
| CC[C@@H]1C(=O)N(C)c2cnc(Nc3ccc(C(=O)N[C@H]4CC[C@H](N5CCN(CC6CC6)CC5)CC4)cc3OC)nc2N1C(C)C [volasertib] | 0.001 (inactive) | 0.009 (inactive) | 0.215 (inactive) | 0.09 (inactive) | 0.016 (inactive) | -0.088 (inactive) | 0.036 (inactive) | -0.118 (inactive) | -0.077 (inactive) | -0.289 (active) | -0.007 (inactive) | 0.084 (inactive) | -0.017 (inactive) | 0.007 (inactive) | 0.098 (inactive) | 0.025 (inactive) | -0.328 (inactive) | 0.138 (inactive) | 0.1 (inactive) |  |
| COc1cccc2cc(-c3nc([C@H]4CC[C@H](C(=O)O)CC4)n4ncnc(N)c34)[nH]c12 | 0.051 (inactive) | 0.067 (inactive) | 0.129 (inactive) | 0.046 (inactive) | -0.042 (inactive) | -0.039 (inactive) | 0.071 (inactive) | -0.128 (inactive) | 0.001 (inactive) | 0.05 (inactive) | 0.043 (inactive) | 0.548 (inactive) | -0.24 (inactive) | 0.099 (inactive) | -0.078 (inactive) |  | -0.028 (inactive) | 0.01 (inactive) | -0.01 (inactive) | -0.041 (inactive) |
| NC1(Cc2ccc(Cl)cc2)CCN(c2ncnc3[nH]ccc23)CC1 | -0.149 (inactive) | 0.043 (inactive) | 0.119 (inactive) | 0.038 (inactive) | -0.042 (inactive) | 0.071 (inactive) | 0.058 (inactive) | 0.052 (inactive) | 0.117 (inactive) | 0.085 (inactive) | 0.197 (inactive) | 0.117 (inactive) | -0.319 (inactive) | 0.079 (inactive) | -0.064 (inactive) | 0.183 (inactive) | -0.115 (inactive) | -0.263 (active) | 0.014 (inactive) |  |
| Cc1ccc2c(=O)c3ccccc3n(CCCN)c2c1C | -0.476 (active) | -0.017 (inactive) | -0.095 (inactive) | 0 (inactive) | -0.432 (active) | 0.079 (inactive) | -0.04 (inactive) | 0.024 (inactive) | -0.058 (inactive) | -0.043 (inactive) | -0.142 (inactive) | 0.011 (inactive) | -0.126 (inactive) | 0.17 (inactive) | -0.168 (inactive) | -0.196 (inactive) | 0.205 (inactive) | -0.285 (active) | -0.399 (active) |  |
| CC[C@H](C)[C@H](NC(=O)[C@H]([C@@H](C)CC)N(C)C(C)=O)C(=O)N[C@H](C(=O)N[C@@H](CC(C)C)C(=O)[C@@]1(C)CO1)[C@@H](C)O [epoxomicin] | -0.026 (inactive) | 0.048 (inactive) | 0.345 (active) | 0.051 (inactive) | -0.045 (inactive) | 0.134 (inactive) | 0.103 (inactive) | -0.05 (inactive) | -0.033 (inactive) | 0.026 (inactive) | 0.075 (inactive) | -0.051 (inactive) | -0.06 (inactive) | -0.045 (inactive) | -0.024 (inactive) |  | -0.271 (inactive) | 0.056 (inactive) | -0.016 (inactive) | 0.085 (inactive) |
| Cc1nc(Nc2n[nH]c3c2CN(C(=O)N[C@H](CN(C)C)c2ccccc2)C3(C)C)c2sccc2n1 | -0.149 (inactive) | -0.141 (inactive) | 0.038 (inactive) | 0.028 (inactive) | -0.059 (inactive) | -0.034 (inactive) | 0.07 (inactive) | -0.063 (inactive) | -0.01 (inactive) | -0.047 (inactive) | -0.055 (inactive) | -0.012 (inactive) | 0.231 (inactive) | 0.005 (inactive) | -0.115 (inactive) |  | -0.018 (inactive) | 0.091 (inactive) | -0.032 (inactive) | 0.187 (inactive) |
| O=C(Nc1cccc(Nc2ncc(Br)c(NCCc3cnc[nH]3)n2)c1)N1CCCC1 | -0.106 (inactive) | -0.015 (inactive) | 0.01 (inactive) | -0.058 (inactive) | 0.004 (inactive) | -0.047 (inactive) | 0.017 (inactive) | -0.136 (inactive) | -0.042 (inactive) | -0.058 (inactive) | 0.01 (inactive) | 0.001 (inactive) | 0.034 (inactive) | 0.072 (inactive) | -0.377 (active) | 0.062 (inactive) | -0.035 (inactive) | 0.022 (inactive) | -0.007 (inactive) |  |
